# A selection: hits, their analogues and other compounds. The true share with any hit is near 15%.
# Sm TGR inh = S. mansoni TGR enzyme inhibition. Q962Y6. purified TGR, DTNB reduction, TNB absorbance 405 nm. 360,000 compounds, 3% hits. Potency, µM (top dose mostly 114 µM), for inactives: at the highest dose activity change, negative = inhibition, hits mostly inhibitors; note: potency is the fitted concentration of half-maximal effect; % is set by controls: 0 for no effect and ±100 for the full control effect; nearly all actives have a fitted effect of over 60% in size
#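 TGR 20 nM + NADPH 100 uM (dispensed conc.), cpd preinc 15 min RT; start with NADPH (500 uM addition) then DTNB (15 mM addition). Kinetic TNB absorbance, 405 nm filter. Four-parameter Hill fit across titration.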
# SARS PLpro yeast = inhibitors of SARS-CoV papain-like protease in yeast; S. cerevisiae expressing SARS-CoV PLpro, growth rescue; Potency, µM (titrated, usually from 32.9 µM), inactives show at the highest dose activity, positive = growth rescue, actives largely listed as activators; 330,000 compounds, 0.19% hits; AID 485353; calls by dose curve; note: potency is the fitted concentration of half-maximal effect; 0% is about no effect; nearly all actives have a fitted effect of over 55% in size
# Pf growth 96h = inhibits malaria parasite growth, 96 h; Potency, µM (doses to about 28.7 µM), without a hit: at the top dose activity change, negative = inhibition, most hits filed as inhibitors; P. falciparum luciferase reporter growth, 96 h; 320,000 compounds, 6.9% hits; note: potency is the fitted concentration of half-maximal effect; % is set by controls: 0 for no effect and ±100 for the full control effect
#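 Readout is luminescence from an integrated firefly luciferase in P. falciparum. Red cells, 2% hematocrit and 0.05% parasitemia final, were cultured with compound through two parasite generations (96 hours) at 37 C, 5% CO2.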
# Pf growth 48h = P. falciparum growth inhibition at 48 hours (one generation); Potency, µM (highest dose often 28.7 µM), for inactives: at the highest dose activity change, negative = inhibition, usual class: inhibitors; P. falciparum luciferase growth in erythrocytes, 48 h; 310,000 compounds, 5.9% hits; note: potency is the fitted concentration of half-maximal effect; % is set by controls: 0 for no effect and ±100 for the full control effect
#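 Compounds are pin-transferred into medium, infected erythrocytes (2% hematocrit, 0.1% parasitemia final) are added, and plates sit one parasite generation at 37 C in 5% CO2. Detection reagent is then added and luminescence measured.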
# HCMV inh = inhibitors of human cytomegalovirus | HFF cells, HCMV-luciferase reporter, 72 h; stronger effect = lower value | activity change, negative = inhibition, % at 57.5 µM | 410,000 compounds, 4.5% hits | AID 1259415; in the data active = activity change below about -60%; inconclusive = no clear call, values can overlap the other calls; inactive = above about -39%; note: % is set by controls: 0 for no effect and ±100 for the full control effect
#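 Screen run at 2 compound doses on HFFs infected with reporter HCMV, MOI 1 PFU/cell. Luciferase activity from cell lysates at 72 h post infection gave inhibition relative to buffer-only and Salinomycin wells.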
# HCV inh = blocks hepatitis C virus | Huh7.5.1 HCVcc-Cre infection, luciferase reporter, 44 h | AID 651820 | 340,000 compounds, 3.4% hits | Potency, µM (highest dose often 41.8 µM), for the others: at the highest dose activity change, negative = inhibition, most hits filed as inhibitors; note: potency is the fitted concentration of half-maximal effect; % is set by controls: 0 for no effect and ±100 for the full control effect
#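 Cells (1,000/well) were plated 4 h before compound, then infected with HCVcc-Cre virus (~0.5 moi). After 44 h further culture, infection was read as luciferase luminescence following a 15 min substrate incubation at room temperature.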
# Numbers without * were called inactive; ? = inconclusive; / = not tested or not shown; [ ] = remark or other dose. Unless noted, calls come from the whole dose curve; as a rule, active = well fitted curve in the direction sought with a large enough effect; inconclusive = small, poorly fitted or top-dose-only effect, or another doubt; inactive = no such curve, though single readings can be large; an effect the other way counts as inactive or inconclusive.
SMILES,Sm TGR inh,SARS PLpro yeast,Pf growth 96h,Pf growth 48h,HCMV inh,HCV inh
O=C(CCCc1c[nH]c2ccccc12)N1CCCCCC1,-1%,4%,5.9µM*,2%,-3,-2%
O=C(O)Cc1ccc2c(c1)N(S(=O)(=O)c1cccs1)CC(C(=O)O)O2 (stereo unspecified),11%,0%,25%,14%,-3,5%
N[C@@H](Cc1cc(Br)c(O)c(Br)c1)C(=O)O,25µM*,3%,0%,-5%,/,-8%[8.37 µM]
CC(Cc1ccccc1)NCc1ccccc1Cl (stereo unspecified),/,/,15%,2%,/,/
O=C(c1ccc(F)cc1)C1CCN(CCCn2c(=O)[nH]c3ccccc32)CC1,/,/,/,/,-33,/
CC(C)c1ccccc1NC(=S)NC1CCCCC1,8%,-2%,4.7µM*,?,?,-6%
CC1(C)CN2C(=S)N(c3ccccc3)C(c3ccccc3)N2C1 (stereo unspecified),-1%,-12%,8.3µM*,/,8,9%
Cc1cccc(N/C(N)=N/c2nc(C(F)(F)F)cc(=O)[nH]2)c1C,2%,16%,9%,4%,-104*,13%
COc1ccc(N2CCN(c3oc(/C=C/c4ccc(F)cc4)nc3C#N)CC2)cc1,-2%,/,/,/,78,/
Nc1nnc(SCC(=O)NC2CCCCC2)n1-c1ccccc1,11%,3%,8.3µM*,14%,92,13%
C=C(C)COc1ccc(-c2[nH]ncc2-c2ccc(OC)cc2)c(O)c1,8%,-11%,?,?,-70*,-14%
O=S(=O)(NCC1(N2CCOCC2)CCCCC1)c1ccc(Cl)cc1C(F)(F)F,3%,2%,?,?,-15,9%
CN(NC(=O)NN(C)C(=O)c1ccccc1)C(=O)c1ccccc1,/,/,/,/,-22,19%
Cc1ccc(C)c(Cn2c3ccccc3c3cnn(CC(=O)NC(C)c4ccccc4)c(=O)c32)c1 (stereo unspecified),-1%,/,/,/,-5,/
COc1ccc2[nH]c(=O)c3c(c2c1)OC(C)(C)C=C3,0%,-2%,/,-15%,-96*,-9%
CN(C)N=C1c2cc(S(=O)(=O)N3CCOCC3)ccc2-c2ccc(S(=O)(=O)N3CCOCC3)cc21,-1%,-23%,-60%,-11%,-5,?
COc1ccc(CNc2ccc(N3CCN(C(C)=O)CC3)cc2)cc1OC,/,/,/,/,-38,/
C=CCOc1c(Br)cc(CNn2c(C)n[nH]c2=S)cc1OC,3%,3%,-28%,-10%,16,-24%
O=C(N/N=C/c1cccs1)c1ccc(NC(=O)c2ccccc2Cl)cc1,-1%,-10%,-9%,-17%,-65*,-21%
O=C(Nc1ccccc1)OCCc1ccccn1,/,/,/,/,24,-6%
COc1ccc(C2CC(=O)N3CN(c4ccc(C)c(Cl)c4)CSC3=C2C#N)cc1 (stereo unspecified),45µM*,4%,?,/,-9,-18%
CCOC(=O)CC1c2nc3ccccc3cc2CN1C(=O)OCC (stereo unspecified),/,/,/,/,-23,/
CCCCC[C@@H]1C=C(C(=O)O)[C@H](c2ccc(CC)cc2)N1S(=O)(=O)c1ccc(C)cc1,/,0%,/,/,-4,29%[8.37 µM]
CCC(CO)Nc1ccn2nc(-c3cccs3)cc2n1 (stereo unspecified),/,/,/,/,84,/
NS(=O)(=O)c1ccc(NC(=O)c2cc(-c3cccs3)nc3ccccc23)cc1,24%,6%,0.41µM*,26%,6,?
Cc1ccc(N2CCN(C(=O)C3CCCN(c4ncnc5c4nc4n5CCCCC4)C3)CC2)c(C)c1 (stereo unspecified),4%,-1%,15µM*,?,21,12%

# High-throughput results as filed in PubChem.
